High-throughput results: PubChem, National Center for Advancing Translational Sciences (NCATS)
Sampled rows, rich in hits. Any-hit rate of the full collection: about 0.4%.
EPAC1 antag = EPAC1 (human) antagonism | O95398 | EPAC1 GEF assay, Rap1b-BODIPY-GDP exchange fluorescence | Potency, µM (highest dose often 115 µM), inactives show at the top dose activity change, negative = inhibition, most hits filed as inhibitors | 360,000 tested, 0.14% active | AID 720709;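 further: plate controls were vehicle for no effect and positive control for full effect; nearly all actives have a fitted effect of over 50% in size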
Target sequence (O95398 whole entry, looked up): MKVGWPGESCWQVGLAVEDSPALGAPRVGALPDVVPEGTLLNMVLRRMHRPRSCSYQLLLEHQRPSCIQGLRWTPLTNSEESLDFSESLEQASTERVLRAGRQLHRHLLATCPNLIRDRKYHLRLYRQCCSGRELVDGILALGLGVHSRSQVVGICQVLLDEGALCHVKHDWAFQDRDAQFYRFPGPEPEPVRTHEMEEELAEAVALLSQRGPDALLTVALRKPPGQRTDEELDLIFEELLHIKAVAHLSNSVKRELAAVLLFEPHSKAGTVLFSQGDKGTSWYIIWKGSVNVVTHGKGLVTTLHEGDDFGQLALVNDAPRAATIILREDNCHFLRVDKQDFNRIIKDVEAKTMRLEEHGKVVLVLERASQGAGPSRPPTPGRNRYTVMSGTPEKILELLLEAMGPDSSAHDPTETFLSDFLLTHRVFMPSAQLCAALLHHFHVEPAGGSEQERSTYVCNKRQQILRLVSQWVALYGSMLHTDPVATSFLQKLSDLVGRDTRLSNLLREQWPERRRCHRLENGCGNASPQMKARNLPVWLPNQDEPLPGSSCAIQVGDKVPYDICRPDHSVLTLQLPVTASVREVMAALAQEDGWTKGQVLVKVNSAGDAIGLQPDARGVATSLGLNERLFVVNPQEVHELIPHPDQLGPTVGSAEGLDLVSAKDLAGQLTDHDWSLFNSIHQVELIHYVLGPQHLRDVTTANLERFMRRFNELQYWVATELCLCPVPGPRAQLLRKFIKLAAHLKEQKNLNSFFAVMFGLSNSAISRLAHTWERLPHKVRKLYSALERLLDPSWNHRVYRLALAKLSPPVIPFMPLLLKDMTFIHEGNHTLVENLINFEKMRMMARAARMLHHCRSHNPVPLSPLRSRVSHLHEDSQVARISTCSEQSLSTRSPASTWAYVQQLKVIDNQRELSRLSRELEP
RGS4 inh = blocks human RGS4-accelerated GTP hydrolysis; P49798; Transcreener GDP fluorescence polarization, RGS4-accelerated GTP hydrolysis; Potency, µM (highest dose often 114 µM), inactives show top-dose activity change, negative = inhibition, hits mostly inhibitors; 390,000 tested, 0.039% active; AID 504845; further: on the % scale 0 is the no-effect control and ±100 the full control effect; nearly all actives have a fitted effect of over 75% in size
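MLSMR compounds (23 nl, pin-transferred) preincubated 10 min at room temperature with a 500nM (2x) first reagent, then RGS4 at 900nM (2x) plus Transcreener GDP mix added; fluorescence polarization (620/688 nm) read before and after 90 min at 30 °C.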
EPAC2 agonist = activates human EPAC2 exchange factor. AID 720711. Q8WZA2. Potency, µM (titrated, usually from 154 µM), inactives show top-dose activation, usual class: activators. EPAC2 activation, biochemical qHTS; response scale: 100% = 6.5 mM cAMP response. 360,000 tested, 0.079% active; further: nearly all actives have a fitted effect of over 50% in size
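Each well held 100 nM EPAC2, 250 nM RAP1B-BODIPY-GDP and 50 uM GDP. Fluorescence, read at 5-min intervals to 30 min, was referenced to a 6.5 mM cAMP positive control.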
EPAC2 antagonist = blocks human EPAC2 exchange factor; Q8WZA2; EPAC2 GEF exchange of Rap1B-BODIPY-GDP, fluorescence; Potency, µM (highest dose often 114 µM), for inactives: at the highest dose activity, negative = inhibition, usual class: inhibitors; 360,000 tested, 0.18% active; AID 720708; further: on the % scale 0 is the no-effect control and ±100 the full control effect; nearly all actives have a fitted effect of over 45% in size
ERG Ets-DNA blk = inhibitors of human ERG Ets domain-DNA interaction; P11308; fluorescence polarization, His-ERG Ets domain / labelled DNA; Potency, µM (top dose mostly 76.9 µM), for inactives: at the highest dose FP activity, negative = inhibition, usual class: inhibitors; 370,000 tested, 0.028% active; AID 624246; active means well fitted inhibition curve with a large enough effect in the polarisation, with a control signal flat; inconclusive means small, poorly fitted or top-dose-only effect, or effect the other way, or a change in a side signal; inactive means no such curve, though single readings can be large or run the other way; the % refers to the polarisation;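 further: polarization taken with two DNA probes labelled with fluorescein and Texas red; % of control where 0% means no effect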
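His-tagged ERG Ets domain (1 uM in the protein solution; 300mM KCl, 50mM Tris-HCl, 1mM EDTA, 1mM DTT, pH 7.5) received compound, then a probe mix of 5 nM fluorescein-DNA and 100nM Texas-615-DNA. Fluorescence polarization was read for both dyes.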
EPAC1 ag = EPAC1 (human) agonism | Potency, µM (highest dose often 154 µM), inactives show top-dose activation, actives largely listed as activators | 360,000 tested, 0.073% active | AID 720707 | EPAC1 agonist qHTS, biochemical assay; response scale: 100% = response to 6.5 mM cAMP; further: nearly all actives have a fitted effect of over 60% in size
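Fluorescent GDP-exchange assay: 100 nM EPAC1 with 250 nM Rap1B preloaded with BODIPY-GDP and 50 uM GDP; compounds tested as concentration series, 5 min at room temperature, then read every 5 min for 30 min (ex 480/em 540 nm); normalized to 6.5 mM cAMP.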
Active calls of the source: *; i = inactive; ? = inconclusive; / = not tested or not shown; [ ] = remark or other dose. Unless noted, the call rests on the fitted dose curve; in most records, active means well fitted curve in the direction sought with a large enough effect; inconclusive means small, poorly fitted or top-dose-only effect, or another doubt; inactive means no such curve, though single readings can be large; an effect the other way counts as inactive or inconclusive. Potency means the concentration at half of the fitted maximal effect.

SMILES	EPAC1 antag	RGS4 inh	EPAC2 agonist	EPAC2 antagonist	ERG Ets-DNA blk	EPAC1 ag
COc1cccc(CN2C(=O)c3ccccc3C2C(=O)NCCc2ccccc2)c1 (stereo not given)	/	5%	/	/	-3%	/
CCC(NC(C)C)C(O)c1ccc(O)c(O)c1 (stereo not given)	-2%	?	-3%	-8%	-8%	6%
Cc1cc(N)c2ccccc2[n+]1CCCCCCCCCC[n+]1c(C)cc(N)c2ccccc21	/	24µM*	/	/	/	/
CCn1c(SCc2ccccc2F)nc(=O)c2c(C(=O)OC)cc(C3CC3)nc21	/	9%	/	/	0%	/
CSc1nc(NCCN(C)C)c2sc3nc(-c4ccco4)c4c(c3c2n1)CCC4	-8%	-10%	17%	11%	6%[15.4 µM]	-8%
CC1=NCCN1S(=O)(=O)c1c(C(C)C)cc(C(C)C)cc1C(C)C	-18%	16%	-4%	79µM*	-1%	-4%
N#Cc1c(C(F)(F)F)cc(-c2ccc(Cl)cc2)[nH]c1=O	40µM*	2%	-2%	-9%	4%	-15%
C=C1CCN(C(Cc2ccccc2)C(=O)OC)S(=O)(=O)c2ccc(F)cc21 (stereo not given)	-20%	-8%	12%	56µM*	-1%	-17%
Cc1ccc(NC(=O)C2CCCN(c3ncnc4onc(C)c34)C2)cc1Cl (stereo not given)	/	-15%	/	/	0%	/
CC(=O)c1cccc(-c2ccc3c(=O)[nH]c(Nc4ccccc4)cc3c2)c1	50µM*	-15%	8%	5%	22%	13%
O=c1cc(-c2ccccc2)n2c(SCc3ccc(Br)cc3)nnc2[nH]1	/	12%	/	/	0%	/
Cc1cc(C)c(NC(=O)CCS(=O)(=O)c2cc3c(cc2Cl)NC(=O)CO3)c(C)c1	/	-27%	/	/	6%	/
COc1cc(C)nc(N2CCCC(C(=O)NC3CCC(C)CC3)C2)n1 (stereo not given)	-3%	10%	-3%	-3%	/	-6%
CCc1ccc2c(c1)NC(=O)C2(C)Cc1ccc(F)cc1 (stereo not given)	-8%	/	-4%	45µM*	/	-17%
CC1CCc2[nH]c3ccc(C(=O)N4CCCC(C(F)(F)F)C4)cc3c2C1 (stereo not given)	?	-4%	-14%	-29%	-7%	112µM*
CCN(CC)c1ccc2cc(C(N)=O)c(=N)oc2c1	176%	-21%	89µM*	143%	-3%	89µM*
CCCCCCC/C=C\CCCCCCCCC(=O)O	/	24µM*	/	/	/	/
O=c1ccc(-c2ccccc2)nn1Cc1ccc(Cl)cc1	-6%	-4%	9%	35µM*	-12%	5%
Oc1ccccc1C1C=C(c2ccc3c(c2)OCO3)NC(c2cccc(F)c2)N1 (stereo not given)	/	-1%	/	/	/	/
CCSc1nnc(-c2ccncc2)o1	-1%	17%	2%	-3%	-8%	-2%
CN1/C(=C\C=C(C#N)C#N)C(C)(C)c2ccccc21	-10%	10%	63µM*	i	-13%	-19%
C=CCOc1ccc(/C=C2\SC(=S)N(NS(=O)(=O)c3ccc(C)cc3)C2=O)cc1	50µM*	-40%	-8%	-26%	11%	-5%
CC(=O)CCc1oc2ccc(C)cc2c1Cc1ccccc1	?	18%	8%	?	-5%	8%
CCOC(=O)c1ccc(NC(=O)c2cn3c4c(ccc(Cl)c4c2=O)OC(C)C3)cc1 (stereo not given)	/	5%	/	/	-16%	/
Cc1ccc(C)c(S(=O)(=O)N2CCN(C(=O)CCCc3c[nH]c4ccccc34)CC2)c1	-22%	-13%	15%	-7%	-8%	112µM*
O=C(O)c1cccc2cccc(-c3c4ccc(=O)c(O)c-4oc4c(O)c(O)ccc34)c12	32µM*	?	-4%	-28%	4%	12%
CCCN(CCC)C(=O)Cn1c(=O)c2sccc2n2c(=S)sc(-c3ccccc3)c12	-10%	-45%	-33%	50µM*	-8%	8%
